The values below come from PubChem BioAssay (NCI).

This is part of a sample that, as a whole, favours compounds with a hit. Of some 83,000 tested, about 20% had one in any assay.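 Negative percent growth values reflect cell death: -40 means 40% of the cells present at the start died, and -100 means all died.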 A number with no mark means an inactive call. Active and inactive are the calls of the source. The calls were made as follows: active = growth percent below 10; inactive = the rest.

The test deals with A498 renal. The experiment in a line: NCI-60 one-dose screen, 48 h (100 = growth as untreated, 0 = no growth, -100 = all killed). The note with it: 10 µM unless noted.
With `COc1cc2c(cc1O)CC[C@@H]1[C@@H]2CC[C@]2(C)[C@@H](NCCN(C)C)CC[C@@H]12`, the growth is -79.3% (active).

Regarding `COc1cccc2c1C(=O)c1c(O)c3c(c(O)c1C2=O)C[C@](O)(C(=O)CO)C[C@H]3O[C@@H]1C[C@@H](NC(=O)CCCN(C)C2(c3ccc(F)cc3)CC3CCC2C3)[C@H](O)[C@@H](C)O1` (some centres not stated), the growth was 52.5%. Turning to `O=c1cc(CSc2nnc(SCc3cc(=O)oc4c3ccc3ccccc34)o2)c2ccc3ccccc3c2o1`, the growth was 98.9%. For `COc1cc2c(cc1O)CC[C@@H]1[C@@H]2CC[C@]2(C)[C@@H](OCCN(C)C)CC[C@@H]12`, the growth was 40.3%. For the compound `COc1ccc(-c2nnc(SCC(=O)c3ccc(Cl)cc3)o2)cc1`, the growth is 100%. Consider `NC(=NCCCOc1ccc(Cl)cc1)Nc1ccc(C(F)(F)F)cc1`, for which the growth was 35%.

With `CCCCC[C@H]1C/C=C2/C(=O)C=C[C@@H]2C/C=C\CCCC(=O)O1`, the growth was -61.1% (active). With `CNC(=O)c1cc(Oc2ccc(NC(=O)Nc3ccc(Cl)c(OC(F)(F)F)c3)c(F)c2)ccn1`, the growth is 36.9%. Consider `COc1ccc2c(c1)C(=O)/C(=C/c1cccnc1)CC2`, for which the growth is 100%. On to `COc1cccc(-c2nc(SCC(=O)Nc3ccc(C(=O)/C=C/c4ccc(OC)c(OC)c4)cc3)[nH]c(=O)c2C#N)c1`, for which the growth is 97.2%. `CCCn1c(=O)[nH]c(N)c([C@H]2c3ccccc3Oc3[nH]c(=O)n(CCC)c(=O)c32)c1=O`: the growth is 92.9%. On to `C=C1C(=O)O[C@H]2[C@H]1CC/C(COC(=O)NCc1ccc(OC)c(OC)c1)=C\CC[C@@]1(C)O[C@@H]21`, for which the growth is 86.9%.
